High-throughput results (PubChem BioAssay)
Only a selection was taken, and hits are over-represented in it overall.
GIRK2 act – activators of NPY4-receptor-primed GIRK2 channels, summary, cell-based, HEK293, thallium flux; G protein-activated inward rectifier potassium channel 2 (Homo sapiens), P48051; HEK293 GIRK2/NPY4 cells, thallium flux fluorescence; activation (% efficacy), % for hits at 37.5 µM; 34,000 tested, under 10 active;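 active means primary screen hit, no activity in plain HEK293 cells, and in GIRK2-only cells above 5% efficacy rising with concentration; inactive means the rest, including fluorescent compounds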;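 further: efficacy is normalized control-subtracted fluorescence 15 s after thallium addition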
Target sequence (P48051 whole entry, looked up): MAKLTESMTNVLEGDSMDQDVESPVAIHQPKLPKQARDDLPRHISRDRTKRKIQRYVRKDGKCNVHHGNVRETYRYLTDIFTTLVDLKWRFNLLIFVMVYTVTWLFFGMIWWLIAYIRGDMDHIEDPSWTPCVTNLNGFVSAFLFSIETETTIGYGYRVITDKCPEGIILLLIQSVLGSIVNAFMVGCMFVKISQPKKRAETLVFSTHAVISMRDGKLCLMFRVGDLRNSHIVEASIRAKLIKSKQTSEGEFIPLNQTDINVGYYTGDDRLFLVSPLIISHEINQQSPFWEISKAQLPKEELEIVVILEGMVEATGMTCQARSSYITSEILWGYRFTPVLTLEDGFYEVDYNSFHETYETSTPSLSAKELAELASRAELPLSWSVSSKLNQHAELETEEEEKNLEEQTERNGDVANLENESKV
GluA2 TARP mod – modulators of GluA2-stargazin AMPA receptor complexes, primary screen, cell-based, membrane potential dye; Voltage-dependent calcium channel gamma-2 subunit (Mus musculus) + Glutamate receptor 2 …; HEK293 GluA2+stargazin, membrane potential dye (FDSS), glutamate EC50; hits were called plate by plate, in both directions; hit rate 3.5% among 40,000; calls only at 30 µM;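 active means any of four per-well response measures lying three or more SD from its plate-wide compound average, in either direction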
The depositor's hits bear a star; i = inactive; . = no result shown; + = active, no number; [ ] = remark or other dose.

SMILES | GIRK2 act | GluA2 TARP mod
Cc1ccc(NC(=O)N2CCN(c3ccc(-c4ccco4)nn3)CC2)cc1C | i | i
COc1ccc(NC(=O)CSc2nc(=O)n(CCCO)c3c2CCC3)cc1 | i | i
CS(=O)(=O)c1ccc(CC(=O)Nc2sccc2C(N)=O)cc1 | . | i
CCOc1cc(/C=C2\SC(=S)N(c3ccccc3Br)C2=O)ccc1O | . | i
COc1cccc(N2CC(c3nc4ccccc4n3Cc3ccccc3)CC2=O)c1 (centres undefined) | . | i
Cc1cc(-c2nnc(NC(=O)c3ccc(Cl)cc3)o2)nn1C | i | +
O=c1nc(SCc2ccc([N+](=O)[O-])cc2)c2c(n1CC1CCCO1)CCC2 (centres undefined) | i | i
O=c1ccc(-c2ccccc2)nn1CCCNS(=O)(=O)c1ccc2c(c1)CCCC2 | i | +
Cc1cc(C)c2c(n1)nn1c(N3CCCCC3)cc(C)nc21 | i | +
COc1ccc(Cl)cc1NC(=O)CS(=O)(=O)c1cccs1 | i | i
COc1ccc(-c2ccc(=O)n(CCNS(=O)(=O)c3c(C)cc(C)cc3C)n2)cc1 | . | i
COc1ccc(C2C3=C(CC(c4ccc(C(F)(F)F)cc4)CC3=O)Nc3ccccc3N2C(=O)C(F)(F)F)cc1 (centres undefined) | . | i
COc1cccc(OC)c1C(=O)Nc1ccc([N+](=O)[O-])cn1 | . | i
COc1cc(NC(=O)Nc2cc(N3CCCS3(=O)=O)ccc2OC)cc(OC)c1 | i | i
NC(=O)c1ccsc1NC(=O)C1CCN(S(=O)(=O)c2ccc(Cl)cc2)CC1 | i | +
O=C(CSCc1ccccc1)Nc1cccc2c1C(=O)NC2=O | i | i
CC(C)CCn1c(C2CC(=O)N(Cc3ccccc3)C2)nc2ccccc21 (centres undefined) | . | +
NC(=O)c1ccsc1NC(=O)C1CCCCC1 | i | i
COc1ccc(-c2ccc(=O)n(CCNS(=O)(=O)c3ccc4c(c3)CCCC4)n2)cc1 | . | i
C=CCNC(=O)Nc1nc(C(=O)OCC)cs1 | i | i
Cc1cccc(Cn2c(C3CC(=O)N(C(C)(C)C)C3)nc3ccccc32)c1 (centres undefined) | . | +
CN(C1CCCC1)S(=O)(=O)c1ccc(C(=O)Nc2ncnc3sccc23)cc1 | . | i
Cc1cccc(Nc2ccc(N3CCN(C(=O)C4CCC(=O)N4)CC3)nn2)n1 (centres undefined) | i | +
O=C(Nc1ccccc1C(F)(F)F)c1ccc(Oc2ncccn2)cc1 | i | i
CCOC(=O)c1ccc(S(=O)(=O)NCCOc2ccc(-c3ccc(OC)cc3)nn2)cc1 | i | i
SMILES | GIRK2 act | GluA2 TARP mod
O=C(CSc1nc(=O)n(CCCO)c2c1CCC2)Nc1ccc(F)c([N+](=O)[O-])c1 | i | i
CC(C)OC(=O)C1(C(=O)OC(C)C)CC(CO)(CO)C1 | . | i
O=C(Nc1ccc2ncsc2c1)c1ccc(C(=O)c2ccccc2)cc1 | i | i
COc1ccc(OC)c(NC(=O)NCCNc2nc(C)cc(N3CCCCC3)n2)c1 | i | i
O=C(Cc1csc(NC(=O)c2ccco2)n1)Nc1cc2ccccc2oc1=O | i | i
CCN1CCC2(CC1)Oc1ccc(Cl)cc1C1CC(c3ccccc3O)=NN12 (centres undefined) | . | i
CSc1ncccc1C(=O)N1CCC(CNC(=O)c2ccccc2C(F)(F)F)CC1 | i | i
O=[N+]([O-])c1ccc(Nc2ccc(S(=O)(=O)Nc3nccs3)cc2)c([N+](=O)[O-])c1 | 14.0%*[18.8 µM] | i
CC(=O)Nc1cccc(NC(=O)CCc2c(C)nn(-c3nc(C)cc(=O)[nH]3)c2C)c1 | i | i
Cc1cc(N(C)C)nc(NCCNC(=O)Nc2ccc(C)c(C)c2)n1 | i | i
COc1cc(OC)c(NC(=O)NCCNc2nc(C)cc(N3CCCCC3)n2)cc1Cl | i | +
Cn1nnc2c(N3CCN(C(=O)COc4cccc(C(F)(F)F)c4)CC3)ncnc21 | i | i
COC(=O)c1c2c(nc3c1c(C)nn3C1CCS(=O)(=O)C1)CCC2 (centres undefined) | i | .
Cc1cc(-c2nnc(NC(=O)c3ccc(C(C)(C)C)cc3)o2)nn1C | i | i
CN(C)c1ccc(-c2oc3ccccc3c(=O)c2O)cc1 | . | +
COc1ccc(C(=O)Nc2ccc([N+](=O)[O-])cn2)cc1OC | . | +
CC(C)OC(=O)C1(C(=O)OC(C)C)CC2(COC(c3ccccc3)OC2)C1 | i | +
CCOC(=O)c1ccc(S(=O)(=O)NCCOc2ccc(-c3ccccc3)nn2)cc1 | i | +
CCCN(CCC)S(=O)(=O)c1ccc(C(=O)Nc2nnc(-c3cc(C)n(C)n3)o2)cc1 | i | i
CCCCN1CC(c2nc3ccccc3n2Cc2ccccc2)CC1=O (centres undefined) | . | i
CCOC(=O)c1csc(NC(=O)c2cc3ccccc3o2)n1 | . | +
COc1ccc(/C=C2\SC(=S)N(c3cccc(C)c3C)C2=O)cc1OC | . | i
CCCCN1CC(c2nc3ccccc3n2Cc2cccc(Cl)c2)CC1=O (centres undefined) | . | +
COc1ccc(C)c2sc(N(Cc3ccncc3)C(=O)/C=C/c3ccc([N+](=O)[O-])cc3)nc12 | i | +
CCCC(=O)NCCOc1ccc2nnc(-c3ccc(OC)c(OC)c3)n2n1 | i | +
SMILES | GIRK2 act | GluA2 TARP mod
O=c1ccc(-c2cccs2)nn1CCCNS(=O)(=O)c1cccc(C(F)(F)F)c1 | i | +
O=C1CC(c2nc3ccccc3n2Cc2ccc(F)cc2)CN1Cc1ccc(F)cc1 (centres undefined) | . | i
COc1ccc(S(=O)(=O)NCCOc2ccc(-c3ccc(C)cc3)nn2)cc1OC | i | i
CCCC(=O)NCCOc1ccc2nnc(-c3cccc(OC)c3)n2n1 | i | i
CC(C)(C)N1CC(c2nc3ccccc3n2CCOc2ccc(Cl)cc2)CC1=O (centres undefined) | . | i
O=C(CSc1nc(=O)n(CC2CCCO2)c2c1CCCC2)Nc1ccc(F)cc1F (centres undefined) | i | +
Cn1cc(/C=C2\SC(=O)N(CCC(=O)O)C2=O)c2ccccc21 | . | i
Cc1ccc(-c2ccc(=O)n(CCCNS(=O)(=O)c3c(C)cc(C)cc3C)n2)cc1 | i | +
CCOc1ccc(-c2ccc(OCCNS(=O)(=O)c3ccccc3)nn2)cc1 | i | i
COc1ccc(C(=O)N2CCC3(CC2)NC(=O)NC3=O)cc1OC | i | i
Cc1cccc(-c2ccc(/C=C3\C(=O)SC(=S)N3CCCC(=O)O)o2)c1 | i | +
CCOc1ccc(-c2cc(-c3nc(-c4ccccc4C)no3)[nH]n2)cc1 | . | i
Cc1ccc(NC(=O)C(=O)NCC(c2cccn2C)N(C)C)cc1C (centres undefined) | i | i
COc1ccc(OC)c2sc(N(CCN3CCOCC3)C(=O)/C=C/c3ccc([N+](=O)[O-])cc3)nc12 | i | i
COc1cc(S(=O)(=O)Nc2cccc3cn[nH]c23)c(OC)cc1Cl | . | i
COCCNC(=O)CCCn1nc(-c2ccc(C)cc2)ccc1=O | i | i
